Screens: PubChem, The Scripps Research Institute Molecular Screening Center
Sampled rows, rich in hits. Any-hit rate of the full collection: about 2.9%.
PAFAH1B3 inh – inhibitors of human PAFAH1B3. recombinant PAFAH1B3, FP-rhodamine probe, fluorescence polarization. 0.28% of 340,000 active. Q15102. AID 492972. inhibition, % at 3.39 µM;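 active = inhibition above the screen-wide average of all tested compounds plus 3 SD, cut at about 25% in these data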;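 note: 0% = enzyme with DMSO only and 100% = wells lacking PAFAH1B3 protein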
PAFAH1B2 FP inh – inhibitors of human PAFAH1B2 | P68402 | recombinant PAFAH1B2, FP-rhodamine activity probe, fluorescence polarization | inhibition, % at 3.39 µM | 1.2% of 340,000 active | AID 492953;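 active = inhibition above the mean of all tested compounds plus 3 SD, cut at about 24% in these data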;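 note: 0% = enzyme with DMSO and 100% = wells lacking PAFAH1B2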
pPAFAH inh – pPAFAH (human) enzyme inhibition; Q13093; 1.5% of 330,000 active; inhibition, % at 3.39 µM; recombinant pPAFAH, FP-rhodamine probe fluorescence polarization;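 active = inhibition above the mean inhibition across the screen plus 3 SD, cut at about 25% in these data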;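 note: inhibitors block binding of the rhodamine activity-based probe so polarization drops; 0% = enzyme with DMSO and 100% = wells lacking pPAFAH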
PAFAH2 FP inh – inhibitors of human PAFAH2; Q99487; recombinant PAFAH2, FP-rhodamine activity probe, fluorescence polarization; inhibition, % at 3.39 µM; 0.99% of 340,000 active;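 active = inhibition above the mean over all tested compounds plus 3 SD, cut at about 30% in these data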;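 note: inhibitors block probe labeling of enzyme so polarization drops; 0% = enzyme with DMSO and 100% = wells lacking PAFAH2 protein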
LYPLA1 counter – blocks human lysophospholipase 1, a PME1 counter-screen; O75608; recombinant LYPLA1, FP-Rh probe fluorescence polarization; inhibition, % at 5.9 µM; 0.16% of 320,000 active;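 active = inhibition above the mean of all tested compounds plus 3 SD, set per campaign, cut at about 14% in these data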;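 note: inhibitors block serine hydrolase probe labeling of LYPLA1 so polarization falls; 0% = enzyme with DMSO and 100% = wells lacking LYPLA1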
LYPLA2 inh – blocks human lysophospholipase 2, a PME1 counter-screen. 0.38% of 320,000 active. recombinant LYPLA2, FP-Rh probe fluorescence polarization. O95372. AID 2177. inhibition, % at 5.9 µM;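 active = inhibition above the screen-wide mean plus 3 SD, limit set per campaign, cut at about 26% in these data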;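 note: 0% = LYPLA2 with DMSO and 100% = wells lacking LYPLA2 enzyme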
Target sequence (O95372 whole entry, looked up): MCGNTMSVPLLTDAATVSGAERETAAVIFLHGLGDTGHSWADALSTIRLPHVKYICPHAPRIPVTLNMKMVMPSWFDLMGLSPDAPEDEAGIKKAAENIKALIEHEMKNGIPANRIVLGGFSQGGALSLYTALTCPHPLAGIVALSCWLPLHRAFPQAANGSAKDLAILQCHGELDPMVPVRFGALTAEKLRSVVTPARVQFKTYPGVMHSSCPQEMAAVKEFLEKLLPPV
LYPLA1 confirm – counter-screen for PME1 inhibitors: confirmation of human LYPLA1 inhibitors | shares compounds with LYPLA1 counter | recombinant LYPLA1, FP-Rh probe fluorescence polarization | inhibition, % at 5.9 µM | 69% of 480 active;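 active = mean inhibition across replicates above the hit cutoff set in the primary screen, cut at about 15% in these data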;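 note: loss of FP-Rh probe labeling of LYPLA1 seen as lower polarization; 0% = LYPLA1 with DMSO and 100% = wells lacking LYPLA1 enzyme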
* hit, by the source's call; / = no result shown.

SMILES	PAFAH1B3 inh	PAFAH1B2 FP inh	pPAFAH inh	PAFAH2 FP inh	LYPLA1 counter	LYPLA2 inh	LYPLA1 confirm
Nc1cc(=O)[nH]c(SCC(=O)Nc2ccc(Cl)c(Cl)c2)n1	11	2	-7	1	15*	-1	21*
COC(C[C@H]1O[C@@H]1[C@@H](O)[C@H](C)OCc1ccccc1)OC	10	1	/	3	/	/	/
CCN1C(=O)c2cccc3c(N)ccc(c23)C1=O	20	15	15	21	15*	23	12
COc1cccc(N(CC(=O)Nc2ccc3c(c2)OCO3)S(=O)(=O)c2ccccc2)c1	16	2	9	5	-3	10	/
O=C(O)c1ccc(CSc2nc3ccccc3c(=O)n2-c2ccccc2)cc1	-2	-1	0	1	17*	22	27*
O=C1c2cccc3c(O)ccc(c23)C(=O)N1Cc1ccccc1	35*	26*	31*	50*	21*	31*	24*
O=C(O)CN1C(=O)/C(=C/c2ccsc2)SC1=S	/	/	4	/	-1	1	/
Cc1ccc([N+](=O)[O-])c(OCCCN2CCC(Cc3ccccc3)CC2)c1	11	-5	-4	5	36*	27*	52*
C/C(=N\NC(=O)c1ccc([N+](=O)[O-])cc1)c1c(O)cc(C)oc1=O	3	1	6	2	4	1	/
COc1ccc(CCNC(=O)COC(=O)/C=C/c2ccc(OCC#N)c(OC)c2)cc1OC	-9	5	3	11	3	5	/
O=C1NC(=S)S/C1=C\c1coc2ccccc2c1=O	2	-6	2	2	17*	7	-2
O=C(CCN1C(=O)c2cccc3cccc(c23)C1=O)N1CCOCC1	-1	1	-3	3	2	3	/
Cc1ccccc1CC1(CO)CCCN(C(=O)c2ccccc2N(C)C)C1 (stereo unspecified)	4	0	1	9	2	-2	/
CC1CC(=O)Nc2ccccc2S1(=O)=O (stereo unspecified)	7	-1	2	4	18*	11	5
C=CCn1c(O)c(N=NC(=S)Nc2ccc(OC)cc2)c2ccccc21	11	-2	11	-6	30*	7	33*
COc1cc2[nH]c(=O)n(CCCCCC(=O)N3CC=C(c4ccccc4)CC3)c(=O)c2cc1OC	7	0	20	-2	17*	21	18*
COC(=O)c1ccc(COc2ccccc2/C=C(\C#N)C(=O)Nc2ccc(C)cc2C)cc1	3	0	-3	-5	16*	5	-4
CN(C)C=Nc1c(Br)cc(Br)c2nonc12	7	2	-4	-11	14*	-2	-1
CCOC(=O)c1cccc(NC(=O)c2ccc3c(c2)C(=O)N(CC2CCCO2)C3=O)c1 (stereo unspecified)	4	-3	-1	-4	28*	3	31*
Cc1ccc(C#N)c(SCc2nnc(-c3ccc(Cl)cc3)o2)n1	11	-5	-3	-1	0	-1	/
COc1cc(NC(=O)Cn2ncc3c2-c2ccccc2OC3)cc(OC)c1OC	12	4	6	4	20*	11	2
COc1cc(C(=O)NC(C)c2ccccc2)ccc1OCC(=O)N1CCOCC1 (stereo unspecified)	-3	-1	0	-2	-2	-3	/
CN(C(=O)c1ccc(NC(=O)Cc2cccc([N+](=O)[O-])c2)cc1)C1CC1	13	4	6	-1	42*	18	35*
O=C(CN1CCN(C(=O)c2ccccc2)CC1)Nc1cc(S(=O)(=O)N2CCCC2)ccc1Cl	3	1	2	-4	78*	10	81*
COc1ccccc1C(=O)Nc1ccc2c(c1)nc1n2CCN(Cc2ccccc2)C1	0	5	6	0	28*	11	4
O=C(/C=C/c1ccc(S(=O)(=O)N2CCOCC2)cc1)N1CCCCC1	8	4	/	0	/	/	/
Cc1ccsc1C1Nc2ccc3ncccc3c2C2=C1C(=O)CC(C)(C)C2 (stereo unspecified)	-1	8	4	-2	16*	11	11
CC(=O)c1c(C)[nH]c(C(=O)COC(=O)C2(C)CC2(Cl)Cl)c1C (stereo unspecified)	4	15	-2	15	/	/	/
Cc1noc(NS(=O)(=O)c2ccc(N/C=C\C(=O)c3ccc(Br)cc3)cc2)c1C	10	13	5	12	16*	8	34*
CCOC(=O)NC(=O)/C(C#N)=C\Nc1sccc1C(=O)OC	1	-1	17	3	20*	31*	3
